# Laboratory results as given in the OligoGym collection.
# Target: PLA2G4F
# Assay: pooled miR-30 sensor sort-seq; sequence = guide strand
# Conditions: shRNA
# Also: reference of the scale not given here.
row,Sequence,sensor-assay potency score (higher = more potent)
1,TTGTTCTTGATAGCAGTGCATC,-1.66
2,TATATTTGCATGATGTGGCCAC,0.329
3,TGAACTCGCACCACTCTGCAAA,-0.822
4,TAGTACTGTAGCCGCTCCGTGG,-1.01
5,TCGTCTGTGATATTCACACTGC,-0.569
6,TTGCACATAGCAGTCGGCTTTG,-0.794
7,TTCTTGATAGCAGTGCATCCAG,-0.546
8,TAGAGTGTGGAGATGCACCAGG,-0.214
9,TTGTTCAGGACGTTGTATCGAC,0.0752
10,TTGCAGGTAACAGATCCGGGGT,-0.679
11,TTGGCCACTATCCTAGTCTGGG,-0.525
12,TTTGTCGCTCCACACCTGGGGC,-1.27

# Target: PLA2R1
# Assay: as above
# Conditions: shRNA
row,Sequence,sensor-assay potency score (higher = more potent)
1,TAAAAGATTAGAACCTTCCTTT,0.786
2,TAATGCACTGTTATCAGCCTGA,0.301
3,TTATCTGTGGTGAACAGTCCAA,-0.19
4,TTTTTCACTATGAAATACCTTG,-0.37
5,TAGTATCACAACCTACTTCTGC,-0.635
6,TTTTGTAACAGAATCCACCATG,0.0446
7,TTACTTTTAAATTTTATCCAGG,-0.532
